# Only some compounds are listed: those with a hit (about 31% of all), similar ones and a draw of the others.
# CYP2C9 activ: human CYP2C9 activators, primary screen, biochemical, luminescence; AID 1024, 2008; recombinant CYP2C9, luciferin-H conversion; hits give high values; factor 1 = untreated enzyme, 0 = blocked; 96,000 tested, 1.4% active; activation factor at 5 µM;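 active means activation factor of 2 or more for CYP2C9 at a 5 µM dose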
# CYP2C19 inh: blockers of cytochrome P450 2C19 activity – biochemical, luminescence, ADME assay, primary screen | inhibition, % at 5 µM | AID 778, 2007 | CYP2C19 Supersomes, luciferin-H EGE luminescence, 30 min | P33261 | 96,000 tested, 21% active;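 active means CYP2C19 inhibition above a set limit at 5 µM in the primary screen, cut at about 50% in these data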
# Target sequence (P33261 whole entry, looked up): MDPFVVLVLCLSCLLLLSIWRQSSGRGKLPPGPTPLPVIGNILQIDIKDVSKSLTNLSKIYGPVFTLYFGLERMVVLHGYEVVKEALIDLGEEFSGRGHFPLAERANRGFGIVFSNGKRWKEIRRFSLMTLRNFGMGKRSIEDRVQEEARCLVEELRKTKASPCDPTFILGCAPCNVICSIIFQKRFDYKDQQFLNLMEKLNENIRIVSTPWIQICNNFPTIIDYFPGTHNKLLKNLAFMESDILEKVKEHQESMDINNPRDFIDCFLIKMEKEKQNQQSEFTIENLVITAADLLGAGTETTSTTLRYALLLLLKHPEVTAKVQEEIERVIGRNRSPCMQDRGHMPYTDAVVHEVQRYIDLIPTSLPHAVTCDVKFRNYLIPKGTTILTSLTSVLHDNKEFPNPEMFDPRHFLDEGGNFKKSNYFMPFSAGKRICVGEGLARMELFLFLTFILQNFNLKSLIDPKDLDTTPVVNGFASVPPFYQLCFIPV
# CYP2C19 activ: human CYP2C19 activators, primary screen, biochemical, luminescence | AID 1025, 2008 | 96,000 tested, under 10 active | activation factor at 5 µM | recombinant CYP2C19, luciferin-H EGE luminescence; hits give high values; 0 = fully inhibited enzyme, 1 = untreated enzyme;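 active means activation factor of at least 2 at 5 µM in the primary screen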
# CYP2C9 inh: blockers of cytochrome P450 2C9 activity – biochemical, luminescence, ADME assay, primary screen | CYP2C9 Supersomes, luciferin-H conversion | inhibition, % at 5 µM | 96,000 tested, 20% active | AID 777, 2007;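 active means blocking of liver enzyme CYP2C9 beyond about 50% at 5 µM, limit read from the data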
# Numbers stand for hits; 0 = inactive.
SMILES,CYP2C9 activ,CYP2C19 inh,CYP2C19 activ,CYP2C9 inh
Cc1ccc(S(=O)(=O)NCC(=O)N2CCCCC2)cc1,0,0,0,0
CN(CCCNC(=O)c1ccc(/C=N/O)nc1)CCCN(C)Cc1ccccc1,0,0,0,0
CCOc1ccc(Nc2nc(Cc3nnc(SCC(=O)c4ccc(C)c(C)c4)o3)cs2)cc1,0,0,0,0
Cc1nc2scc(-c3ccco3)c2c(=O)n1/N=C/N(C)C,0,65,0,0
COc1ccc(NC(=O)CN(c2cccc(F)c2)S(C)(=O)=O)cc1OC,0,0,0,0
Nc1nnc(-c2cn(-c3ccccc3)nc2-c2ccccc2)o1,0,0,0,0
O=C1c2ccccc2C(=O)N1CCCCN(C(=O)c1cccc([N+](=O)[O-])c1)c1ccc(Cl)cc1,0,69,0,61
COc1ccc(Cc2nnc(SCc3nc4ccccc4c(=O)[nH]3)o2)cc1,0,0,0,0
COc1ccc(C(c2nnnn2Cc2cccs2)N2CCN(c3ccc(F)cc3)CC2)cc1OC (stereo unspecified),0,0,0,0
Cc1ccc(S(=O)(=O)NCCC(=O)NC2CCCC2)cc1,2.5,0,0,0
Cc1cccc(OCCn2nc(C(=O)O)c3ccccc3c2=O)c1,0,71.6,0,68.4
COc1cccc(CN(CC(=O)NC2CCCC2)C(=O)CCC(=O)Nc2cc(C)on2)c1,0,51,0,78
Cc1nc(SCC(=O)N2CCN(c3ccccc3)CC2)c2oc3ccccc3c2n1,0,0,0,56
CCOc1ccccc1N(CC(=O)N1CCOCC1)S(=O)(=O)c1ccc(SC)cc1,0,0,0,0
CC1CCN(c2ccc(C(=O)NCc3cccs3)cn2)CC1,0,0,0,0
Nc1nonc1-c1nc2ccccc2n1Cc1ccc(Cl)cc1,0,75,0,53
Cn1c(CC(=O)Nc2ccccc2)nnc1SCCOc1ccccc1,0,0,0,0
COc1cccc(NC(=O)CSc2nnc(-c3cc(C)n(-c4ccccc4)c3C)o2)c1,0,0,0,78
CCn1cc(Br)c(C(=O)NC(C)c2ccccc2)n1 (stereo unspecified),0,0,0,0
CCn1c(SCc2nc3ccccc3[nH]2)nnc1-c1cnccn1,0,90.8,0,0
Cc1ccc(-c2ccc(SCC(=O)Nc3nonc3C)nn2)cc1,0,0,0,86
CCCOc1ccc2c(=O)c(N3C(=O)c4ccccc4C3=O)c(C)oc2c1,0,0,0,0
CC(=O)c1ccc(NC(=O)C2CC(c3ccc(F)cc3)=NO2)cc1 (stereo unspecified),0,0,0,0
CCOC(=O)c1ccccc1NC(=O)/C(C)=C/C(=O)O,0,0,0,0
COc1cc2c(cc1OC)CN(Cc1ccc(OC)c(C)c1OC)CC2,0,64,0,0
SMILES,CYP2C9 activ,CYP2C19 inh,CYP2C19 activ,CYP2C9 inh
CCN1CCN(Cc2cc(=O)oc3cc(C)cc(C)c23)CC1,0,0,0,0
Cc1ccnc(NC(=O)c2ccc(N3C(=O)CCC3=O)cc2)c1,0,0,0,0
Cc1ccc(-c2nc(N/N=C/c3ccncc3)c3ccccc3n2)cc1,0,97.9,0,94.2
COc1ccccc1N1CCN(C(c2ccccc2Cl)c2nnnn2C(C)(C)C)CC1 (stereo unspecified),0,0,0,0
CCOc1ccccc1N1C(=O)CC(N(O)c2ccccc2)C1=O (stereo unspecified),0,93,0,0
Cc1ccc(NC2=NCCCCC2)cc1C,0,0,0,0
N#CC1=C(N)NC(SCc2ccc(F)cc2)=C(C#N)C12CCCCC2,0,100.0,0,100.0
Cc1ccc(-c2ccc(=O)n(CCC(=O)NCCN3CCCCC3C)n2)cc1 (stereo unspecified),0,0,0,0
COc1ccc(-c2nc(Cn3c(SCc4ccc(F)cc4)nc4ccncc43)c(C)o2)cc1OC,0,88.6,0,89.8
Cc1cc(C)n2nc(SCC(=O)N(C)Cc3ccccc3)nc2n1,0,0,0,0
COc1ccc(Cl)cc1S(=O)(=O)N1CCN(C)CC1,0,55.1,0,0
N#Cc1nc(-c2cccc(Cl)c2)oc1NCc1cccnc1,0,95.1,0,94.0
CC(C)C1NC(=S)N(Cc2ccccc2)C1=O (stereo unspecified),0,58.5,0,0
O=C(Nc1nccs1)C1CCCN1S(=O)(=O)c1ccc(Cl)cc1 (stereo unspecified),0,0,0,69.0
COC(=O)CSc1nnc(-c2ccc(NS(=O)(=O)c3ccccc3)cc2)o1,0,0,0,94
CCn1c2ccccc2c2cc(C3C(C#N)=C(N)Oc4n[nH]c(COC)c43)ccc21 (stereo unspecified),0,0,0,58.7
CC1=CCC(C(=O)O)C(C(=O)O)C1 (stereo unspecified),0,0,0,0
COc1cccc(Cn2c(-c3nonc3N)nc3ccccc32)c1,0,0,0,0
O=C(C1CCCN(S(=O)(=O)c2cccc3nsnc23)C1)N1CCN(c2ccccn2)CC1 (stereo unspecified),0,0,0,76
Cc1ccc2nsnc2c1S(=O)(=O)N(CCO)Cc1cc2cc3c(cc2[nH]c1=O)OCCO3,0,0,0,0
O=C(COc1ccccc1)n1nc(-c2ccc(Cl)cc2)nc1NCc1ccco1,0,69.1,0,55.1
O=C(CCCOc1ccccc1)Nc1ccc(S(=O)(=O)N2CCOCC2)cc1,0,54.9,0,70.2
COc1ccccc1N1CCN(S(=O)(=O)c2cnc[nH]2)CC1,0,95,0,100
CCOC(=O)Cc1csc(SCC(=O)Nc2cccc(Cl)c2)n1,0,0,0,65.6
Cc1cc(C(=O)NCCCN2CCCC2=O)cs1,0,0,0,0
SMILES,CYP2C9 activ,CYP2C19 inh,CYP2C19 activ,CYP2C9 inh
Cc1ccc(C(=O)CSc2ncn[nH]2)cc1,0,0,0,53
Cc1ccc2nc3c(cc(C(=O)NCCCn4ccnc4)n3C)c(=O)n2c1,0,89,0,90
CCOc1cccc(=O)c2c(C)oc(C)c12,0,0,0,95.2
COc1ccc(-c2noc(CN(C(=O)c3ccc(OC(C)=O)cc3)C(C)C)n2)cc1OC,0,0,0,0
CC(=O)Nc1ccc(SCC(=O)c2cc(C)n(Cc3cccs3)c2C)cc1,0,0,0,62.8
CSC(=NC1CCCCC1)NS(=O)(=O)c1ccccc1,0,79.7,0,0
Cc1ccc(S(=O)(=O)N2CCN(Cc3cc(C(C)C)ccc3O)CC2)cc1,0,0,0,51
CCOC(=O)C1CCN(S(=O)(=O)c2cccc3nonc23)CC1,0,72,0,88
COc1cccc(NCc2cc3c(C(C)(C)C)nn(-c4ccccc4)c3[nH]c2=O)c1,0,0,0,81.6
COc1cccc(CC(NC(C)=O)C(=O)NC2CCN(c3nc(C)cc(C)c3C#N)CC2)c1 (stereo unspecified),0,67.3,0,0

# Bioassay records from PubChem.
